Screening results: PubChem BioAssay, several laboratories
cardiac RTF act = increases calcium sensitivity of human cardiac regulated thin filaments; P19429+P45379; IANBD-labeled TnC RTF fluorescence at EC20 calcium; 0% EC20 calcium, 100% full calcium; activation, % at 7.2 µM; actives 0.24% (n = 340,000); AID 493008;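 active = activation above the mean over all tested compounds plus 3 SD, cut at about 30% in these data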;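 note: rise in fluorescence read as greater calcium sensitivity of cardiac thin filaments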
Myeloid diff MLP = compounds promoting myeloid differentiation | AID 624256 | actives 1% (n = 360,000) | calls only at 10 µM | ER-HoxA9 myeloid progenitors, lysozyme-GFP differentiation, flow cytometry;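 active = normalized GFP-positive differentiation at or above the plate's own cutoff, the solvent-only control mean plus 3 SD; inconclusive = no clear call, values can overlap the other calls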;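 note: cells exposed to compound for four days before flow analysis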
CRFBP-R2 agonist = CRF-BP/CRF-R2 complex agonism. HEK293 CRF-R2/CRF-BP, calcium dye fluorescence (FLIPR); percent of saturating CRF peptide response. activation, % at 13.2 µM. actives 0.46% (n = 350,000). AID 588473;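 active = activation of at least 50%, plus an integration ratio under a set limit after plate pattern correction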;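 note: plate controls were neutral control wells without compound for no effect and CRF at EC100 for full effect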
Cardiac RTF inh = cardiac RTF calcium desensitization; IANBD-labeled cardiac RTF, Ca2+ fluorescence; actives 0.12% (n = 340,000); inhibition, % at 7.15 µM; AID 493244; P19429+P45379;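 active = inhibition above the mean inhibition of all tested compounds plus 3 SD, cut at about 17% in these data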;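 note: assay run at fixed EC70 calcium of 1.6 mM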
CRFBP-R2 block = blocks CRF-induced signaling of the CRF-BP/CRF-R2 complex; inhibition, % at 11.8 µM; HEK293 CRF-R2/CRF-BP, CRF-induced calcium fluorescence; actives 0.59% (n = 350,000);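 active = inhibition of the ligand-induced calcium signal above about 50% at the single tested concentration, limit read from the data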
Numbers without * were called inactive; i = inactive; ? = inconclusive; . = no result given; + = active, no number; ! = a repeat was not active. An excerpt weighted towards active compounds, which were near 2.2% of everything screened.

SMILES	cardiac RTF act	Myeloid diff MLP	CRFBP-R2 agonist	Cardiac RTF inh	CRFBP-R2 block
CCC(C)CN1C(=O)CN(S(C)(=O)=O)CC1(C)C(=O)Nc1c(C)cccc1C (stereo not drawn)	.	i	.	.	.
Oc1ccc(CNc2ccc(F)cc2)c2cccnc12	-4.6	+	-3.8	-3.1	26.6
O=C(Nc1ccc([N+](=O)[O-])cc1)c1cc(Cl)sc1Cl	-4.3	+	5.0	4.1	0.7
COc1cc(NC(=NS(=O)(=O)c2ccccc2)c2ccccc2)ncn1	8.8	i	-0.5	-0.2	4.5
CCOc1ccc(C(C)NC(=S)NCc2ccc(Cl)cc2)cc1 (stereo not drawn)	-3.1	i	95.3*	-4.0	-96.2
O=C(Cc1ccccc1)Nc1ncccn1	-0.4	i	-1.9	2.3	12.9
O=[N+]([O-])c1cccc(/C=N/Nc2nc(NCc3ccccc3)nc(N3CCOCC3)n2)c1O	5.0	i	68.5*	-7.0	-4.3
CCNC(=O)C1(C)CCCN(C(=O)c2sccc2C)C1 (stereo not drawn)	.	i	.	.	.
Cc1nn2c(N)c(-c3ccccc3)cnc2c1-c1ccc(Cl)cc1	0.3	i	1.1	-11.8	54.4*
O=C(/C=C\c1ccc2c(c1)OCO2)CC1(O)C(=O)Nc2ccccc21 (stereo not drawn)	1.4	i	0.3	6.6	-1.4
CN(C(=O)COC(=O)CNC(=O)c1cccs1)c1c(N)n(Cc2ccccc2)c(=O)[nH]c1=O	-2.1	i	1.5	-7.5	-3.2
O=C(CSc1ccc(Cl)cc1)Nn1cnnc1	-3.6	+	0.6	4.5	-25.8
COc1ccc(Cc2c(-c3ccccc3)nc3ccc(Br)cn23)c(C)c1	.	i	.	.	.
COc1ccc(OC)c(/C=C2\NC(=O)NC2=O)c1	-1.8	i	-0.2	-5.1	-6.6
CCOc1ccccc1N(C)C(=O)Cn1ncc2c([nH]c3ccccc32)c1=O	-1.5	i	6.6	-7.3	93.8*
N#C/C(=C/c1ccc(-c2ccc(S(N)(=O)=O)cc2)o1)C(=O)Nc1ccccc1	1.6	i	8.2	-29.6	-57.9
Cc1cc(C)c(C(=O)/C=C/c2ccco2)c(=O)[nH]1	-1.1	+	2.8	-11.8	0.3
COCCN(C(=O)c1ccccc1F)c1nnc(-c2ccc(OC)cc2)s1	2.7	i	-0.5	-4.9	7.1
Cc1ccc(C(=O)CSc2nnc3n2CCCCC3)s1	0.4	i	0.8	-3.4	-0.1
CCCCOC(=O)Oc1ccc2c(=O)c(Oc3cc(C)cc(C)c3)coc2c1	12.2	i	2.7	2.6	21.8
CC1(C(=O)NS(=O)(=O)Cc2cccc(Cl)c2)CCN1C(=O)C/C=C/c1ccccc1 (stereo not drawn)	.	i	.	.	.
COC(=O)Nc1ccc(S(=O)(=O)N2CCCC(C(=O)NC3CCCCC3)C2)cc1 (stereo not drawn)	1.0	i	-1.3	12.1	5.0
COC(=O)C1CC(Cl)CN1c1ncc(C(F)(F)F)cc1Cl (stereo not drawn)	-0.3	i	-2.2	-3.7	52.4*
CCOc1ccc(/C=N/OCC(=O)NC(c2ccccc2)c2ccccc2)cc1	3.1	i	53.9*	-3.6	-142.5
CN1CCN(C(=O)c2ccc3c(c2)N(Cc2ccc(Cl)cc2)C(=O)c2ccccc2S3=O)CC1 (stereo not drawn)	6.5	+	-0.7	-3.7	-3.5
SMILES	cardiac RTF act	Myeloid diff MLP	CRFBP-R2 agonist	Cardiac RTF inh	CRFBP-R2 block
CC(C)(C)OC(=O)N[C@H](C(=O)OC(C)(C)C)c1ccc2c(c1)OCO2	-4.9	i	0.0	-0.1	3.9
CC(=O)Oc1cc2c(C(=O)NCc3ccncc3)c(C)oc2c2ccccc12	-2.8	+	0.7	-5.9	9.2
Cn1nnc2c(C(N)=O)ncn2c1=O	.	+	.	.	.
CC1(C(=O)Nc2nccs2)CCN1C(=O)CC(c1ccccc1)c1ccccc1 (stereo not drawn)	.	i	.	.	.
COc1cc(NS(=O)(=O)c2ccc(C)cc2)c2c(c1N)C(=O)c1ccccc1C2=O	.	+	4.8	.	31.9
Cc1ccc2oc(=O)c(/C=C(\O)c3ccccc3)nc2c1	2.5	i	70.6*	-9.0	-25.4
O=C(Nc1ccc(C(=O)O)cc1)/C(=C\c1ccco1)NC(=O)c1ccco1	6.1	i	-0.1	-8.2	-4.1
CCn1c(=NC(=O)CS(=O)(=O)c2ccc(F)cc2)sc2cccc(OC)c21	-3.8	+	0.3	-0.3	35.2
O=C(N/N=C/c1c(O)n(-c2ccc(Cl)cn2)c(=O)c2ccccc12)c1ccncc1	19.7	i	55.1*	-17.5	-68.0
CC(=O)Nc1ccc(S(=O)(=O)NCCSCc2cccc(Cl)c2)cc1	0.1	+	-1.5	-1.5	9.8
O=C(c1ccoc1)N1CCC2(CC1)Oc1ccc(Cl)cc1C(=O)C21CC(c2ccc(Cl)cc2)=NO1 (stereo not drawn)	-2.5	i	5.7	10.6	-6.5
Cc1oc(-c2ccc(Cl)cc2)nc1CN1CCC(C(=O)N2CCc3ccccc3C2)CC1	10.0	+	0.2	-6.6	-3.5
O=C(NC(=O)c1ccccc1)Nc1ccc(Cl)cn1	-1.1	i	-0.5	-9.6	-16.2
CCOC(=O)C1CCCN(C(=O)C2COc3ccccc3O2)C1 (stereo not drawn)	-0.1	i	0.1	-15.5	1.1
Cc1nn(-c2ccccc2)c(C)c1NC(=O)COC(=O)c1ccccc1OC(F)F	-3.3	i	1.4	-2.5	57.5*
O=C(O)CCC(=O)Nc1ccc(Br)c(Cl)c1	-3.6	i	-3.3	-10.5	67.5*
COc1ccc(C2CC(c3ccncc3)=NN2c2ccc(S(N)(=O)=O)cc2)cc1 (stereo not drawn)	11.6	+	-0.3	-23.1	-34.6
Cc1ccc(-n2ncc3c(NNC(=O)c4ccco4)ncnc32)c(C)c1	-3.4	i	1.4	-5.2	-31.3
O=S(=O)(NC1CC2CCC1C2)c1ccc(Br)cc1 (stereo not drawn)	-0.5	i	-0.7	-6.0	-11.8
CN1CCCN(Cc2nc(-c3ccc(Cl)cc3)no2)CC1	3.1	i	2.3	2.8	-7.6
CC(=O)NC(c1ccc(F)c(F)c1)c1nc(-c2cnn(C)c2)cs1 (stereo not drawn)	.	i	.	.	.
O=C(NCCC1=CCCCC1)C1CCC(=O)N(Cc2ccc(Cl)cc2)C1 (stereo not drawn)	-3.5	+	0.2	-5.6	7.2
N#Cc1c(N)n(CCNC(=O)c2cccs2)c2nc3ccccc3nc12	-3.7	+	1.8	-16.8	-23.6
CCCCC(=O)NNC(=S)NC(=O)c1ccc(C)cc1	4.3	i	135.4*	-2.5	49.1
COc1cc(OC)cc(-c2nnc(SCC(=O)N(Cc3ccccc3)C(C)(C)C)o2)c1	-4.6	+	-0.9	-9.4	-4.2
